# Results reported in publication PMC7862700, “An all-to-all approach to the identification of sequence-specific readers for epigenetic DNA modifications on cytosine”.
# Assays:
# Experiment in all cases: DAPPL (digital affinity profiling via proximity ligation, sequencing); 10 mM Tris-HCl pH 7.5, 50 mM NaCl, 1 mM DTT, 4% glycerol, room temperature, 30 min; GST-TFs on glutathione beads, 16-mer random dsDNA library, 0.1% formaldehyde crosslink after washing; high values mean tight binding
# Conditions in all cases: protein: recombinant; tags: N-terminal GST; dsDNA, one strand shown
# FLI1 = target: T1, FLI1 (Homo sapiens, UniProt Q01543 1-452)
# T1 sequence: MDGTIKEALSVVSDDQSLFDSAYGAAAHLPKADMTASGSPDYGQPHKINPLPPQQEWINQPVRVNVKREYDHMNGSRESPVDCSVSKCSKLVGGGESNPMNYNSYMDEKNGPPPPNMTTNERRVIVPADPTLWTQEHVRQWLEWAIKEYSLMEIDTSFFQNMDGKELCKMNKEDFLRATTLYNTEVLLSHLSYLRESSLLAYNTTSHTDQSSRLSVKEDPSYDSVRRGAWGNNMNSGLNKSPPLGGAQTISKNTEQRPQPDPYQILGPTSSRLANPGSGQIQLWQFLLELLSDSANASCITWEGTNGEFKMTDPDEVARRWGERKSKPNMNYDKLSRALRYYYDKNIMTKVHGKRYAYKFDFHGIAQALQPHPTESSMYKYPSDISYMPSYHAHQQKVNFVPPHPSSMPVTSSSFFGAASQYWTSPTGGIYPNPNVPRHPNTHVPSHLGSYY
# How it was run: (§1)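 Pools were built from human transcription factors expressed in yeast as GST fusions, captured on glutathione beads and DNA-barcoded, along with a tag-only sample. Incubation with 200 nmole of a 16-mer random double-stranded DNA library lasted 30 min at room temperature in Tris/NaCl/DTT/glycerol buffer, and was followed by washing, 0.1% formaldehyde crosslinking, proximity ligation, PCR amplification and Illumina NextSeq500 sequencing. Binding signal is the quotient of each hexamer's read frequency for a factor and its frequency for the tag-only sample.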
# ELK1 = target: T2, ELK1 (Homo sapiens, UniProt P19419 1-428)
# T2 sequence: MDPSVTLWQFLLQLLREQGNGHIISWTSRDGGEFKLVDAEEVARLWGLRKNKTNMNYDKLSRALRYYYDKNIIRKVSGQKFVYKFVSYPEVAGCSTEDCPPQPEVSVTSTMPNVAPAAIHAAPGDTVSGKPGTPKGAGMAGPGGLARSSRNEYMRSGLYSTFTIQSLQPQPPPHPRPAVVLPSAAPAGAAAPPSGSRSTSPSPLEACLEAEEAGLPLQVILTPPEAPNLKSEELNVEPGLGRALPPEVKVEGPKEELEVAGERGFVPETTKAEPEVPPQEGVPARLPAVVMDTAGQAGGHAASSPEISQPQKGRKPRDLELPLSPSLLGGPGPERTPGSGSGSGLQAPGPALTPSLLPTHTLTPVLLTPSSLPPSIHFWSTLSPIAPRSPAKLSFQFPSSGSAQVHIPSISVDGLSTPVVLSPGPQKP
# How it was run: as §1
# ERG = target: T3, ERG (Homo sapiens, UniProt P11308 1-479)
# T3 sequence: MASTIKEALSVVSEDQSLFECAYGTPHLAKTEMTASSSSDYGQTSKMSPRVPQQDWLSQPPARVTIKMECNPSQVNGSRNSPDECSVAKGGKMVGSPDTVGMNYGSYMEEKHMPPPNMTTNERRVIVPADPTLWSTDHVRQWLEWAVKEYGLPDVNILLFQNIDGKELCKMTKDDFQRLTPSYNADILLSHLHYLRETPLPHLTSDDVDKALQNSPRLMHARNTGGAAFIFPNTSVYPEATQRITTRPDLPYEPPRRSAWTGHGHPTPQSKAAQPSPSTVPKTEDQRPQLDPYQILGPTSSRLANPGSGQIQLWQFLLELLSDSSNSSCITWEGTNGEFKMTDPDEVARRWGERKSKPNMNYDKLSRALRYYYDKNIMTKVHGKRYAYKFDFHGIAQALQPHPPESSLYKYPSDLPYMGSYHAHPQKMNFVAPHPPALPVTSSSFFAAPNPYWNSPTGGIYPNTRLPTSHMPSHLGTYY
# How it was run: as §1
# EHF = target: T4, EHF (Homo sapiens, UniProt Q9NZC4 1-300)
# T4 sequence: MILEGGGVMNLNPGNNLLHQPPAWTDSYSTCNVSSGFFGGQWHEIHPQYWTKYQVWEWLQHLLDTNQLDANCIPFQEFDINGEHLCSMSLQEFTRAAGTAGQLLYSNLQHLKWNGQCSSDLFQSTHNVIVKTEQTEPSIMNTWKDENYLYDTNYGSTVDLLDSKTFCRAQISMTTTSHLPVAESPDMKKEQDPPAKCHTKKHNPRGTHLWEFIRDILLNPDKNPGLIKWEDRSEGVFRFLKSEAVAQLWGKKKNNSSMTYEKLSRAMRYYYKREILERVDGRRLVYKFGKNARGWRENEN
# How it was run: as §1
# SPI1 = SPI1 (Homo sapiens, UniProt P17947 1-270)
# How it was run: as §1
# SPIB = SPIB (Homo sapiens, UniProt Q01892 1-262)
# How it was run: as §1
# FEV = target: T5, FEV (Homo sapiens, UniProt Q99581 1-238)
# T5 sequence: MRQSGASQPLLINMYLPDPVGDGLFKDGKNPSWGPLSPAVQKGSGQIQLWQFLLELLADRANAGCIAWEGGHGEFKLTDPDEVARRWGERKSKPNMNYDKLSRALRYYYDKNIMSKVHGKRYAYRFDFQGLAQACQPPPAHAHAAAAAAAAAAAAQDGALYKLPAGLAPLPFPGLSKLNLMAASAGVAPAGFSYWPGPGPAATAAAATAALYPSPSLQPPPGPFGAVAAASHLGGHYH
# How it was run: as §1
# ETV5 = ETV5 (Homo sapiens, UniProt P41161 1-510)
# How it was run: as §1
# ELF4 = ELF4 (Homo sapiens, UniProt Q99607 1-663)
# How it was run: as §1
# ETV1 = ETV1 (Homo sapiens, UniProt P50549 1-477)
# How it was run: as §1
# ETV3L = target: T6, ETV3L (Homo sapiens, UniProt Q6ZN32 1-361)
# T6 sequence: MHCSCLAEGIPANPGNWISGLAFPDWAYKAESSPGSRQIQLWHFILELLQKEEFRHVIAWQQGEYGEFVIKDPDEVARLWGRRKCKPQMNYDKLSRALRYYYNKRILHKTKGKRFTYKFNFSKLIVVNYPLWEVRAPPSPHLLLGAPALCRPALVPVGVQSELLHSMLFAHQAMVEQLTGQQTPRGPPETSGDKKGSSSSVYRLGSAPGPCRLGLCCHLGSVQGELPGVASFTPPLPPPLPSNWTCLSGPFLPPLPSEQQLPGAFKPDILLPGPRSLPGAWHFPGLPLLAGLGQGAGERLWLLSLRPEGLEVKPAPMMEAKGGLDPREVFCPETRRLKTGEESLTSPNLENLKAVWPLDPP
# How it was run: as §1
# ETV7 = target: T7, ETV7 (Homo sapiens, UniProt Q9Y603 1-341)
# T7 sequence: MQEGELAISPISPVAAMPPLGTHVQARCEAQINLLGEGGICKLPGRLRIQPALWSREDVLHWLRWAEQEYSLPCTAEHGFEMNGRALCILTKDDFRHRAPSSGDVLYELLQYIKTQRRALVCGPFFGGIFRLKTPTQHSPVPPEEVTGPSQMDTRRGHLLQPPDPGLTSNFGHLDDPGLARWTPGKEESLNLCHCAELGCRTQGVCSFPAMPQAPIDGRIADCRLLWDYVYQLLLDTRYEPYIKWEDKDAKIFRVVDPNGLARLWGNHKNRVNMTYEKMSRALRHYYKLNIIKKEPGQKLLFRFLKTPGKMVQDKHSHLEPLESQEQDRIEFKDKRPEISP
# How it was run: as §1
# ETV3 = target: T8, ETV3 (Homo sapiens, UniProt P41162-2 1-143)
# T8 sequence: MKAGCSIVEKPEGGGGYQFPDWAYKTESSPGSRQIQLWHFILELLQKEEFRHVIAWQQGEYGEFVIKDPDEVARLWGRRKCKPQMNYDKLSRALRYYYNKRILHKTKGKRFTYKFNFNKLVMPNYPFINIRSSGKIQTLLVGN
# How it was run: as §1
# ETV6 = ETV6 (Homo sapiens, UniProt P41212 1-452)
# How it was run: as §1
# Chain of SPIB (Q01892 whole entry): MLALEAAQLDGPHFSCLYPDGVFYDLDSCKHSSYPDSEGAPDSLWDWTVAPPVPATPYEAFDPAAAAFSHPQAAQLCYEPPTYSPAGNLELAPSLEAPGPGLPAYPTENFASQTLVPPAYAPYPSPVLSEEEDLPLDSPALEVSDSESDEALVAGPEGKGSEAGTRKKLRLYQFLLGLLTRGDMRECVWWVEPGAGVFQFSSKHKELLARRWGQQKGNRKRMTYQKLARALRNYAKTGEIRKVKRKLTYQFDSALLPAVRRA
# Chain of ETV5 (P41161 whole entry): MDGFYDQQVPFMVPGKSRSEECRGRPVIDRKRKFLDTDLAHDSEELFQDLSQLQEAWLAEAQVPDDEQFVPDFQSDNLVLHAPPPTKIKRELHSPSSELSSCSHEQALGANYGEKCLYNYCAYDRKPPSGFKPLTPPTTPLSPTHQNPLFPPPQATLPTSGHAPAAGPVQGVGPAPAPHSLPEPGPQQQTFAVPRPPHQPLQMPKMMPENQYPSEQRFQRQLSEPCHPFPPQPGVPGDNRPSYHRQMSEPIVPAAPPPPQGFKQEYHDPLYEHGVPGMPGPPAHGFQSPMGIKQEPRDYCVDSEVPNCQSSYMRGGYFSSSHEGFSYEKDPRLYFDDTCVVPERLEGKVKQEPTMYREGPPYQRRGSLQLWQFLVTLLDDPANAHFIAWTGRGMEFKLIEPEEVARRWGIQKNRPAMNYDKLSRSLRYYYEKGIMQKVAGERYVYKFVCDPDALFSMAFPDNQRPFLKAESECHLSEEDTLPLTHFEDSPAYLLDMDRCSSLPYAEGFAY
# Chain of ETV1 (P50549 whole entry): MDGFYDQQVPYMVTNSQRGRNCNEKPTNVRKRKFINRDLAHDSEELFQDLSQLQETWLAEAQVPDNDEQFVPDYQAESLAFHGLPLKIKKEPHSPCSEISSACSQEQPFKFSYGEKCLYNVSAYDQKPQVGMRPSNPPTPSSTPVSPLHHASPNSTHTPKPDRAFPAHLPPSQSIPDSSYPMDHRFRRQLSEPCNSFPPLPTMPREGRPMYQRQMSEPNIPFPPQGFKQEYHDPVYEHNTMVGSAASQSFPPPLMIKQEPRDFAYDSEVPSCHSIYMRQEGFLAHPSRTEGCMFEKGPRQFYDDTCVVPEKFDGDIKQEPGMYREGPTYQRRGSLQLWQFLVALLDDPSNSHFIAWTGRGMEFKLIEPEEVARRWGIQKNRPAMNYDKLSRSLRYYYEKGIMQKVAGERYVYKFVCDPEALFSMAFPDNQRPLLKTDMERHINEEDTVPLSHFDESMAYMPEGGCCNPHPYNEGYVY
# Chain of ELF4 (Q99607 whole entry): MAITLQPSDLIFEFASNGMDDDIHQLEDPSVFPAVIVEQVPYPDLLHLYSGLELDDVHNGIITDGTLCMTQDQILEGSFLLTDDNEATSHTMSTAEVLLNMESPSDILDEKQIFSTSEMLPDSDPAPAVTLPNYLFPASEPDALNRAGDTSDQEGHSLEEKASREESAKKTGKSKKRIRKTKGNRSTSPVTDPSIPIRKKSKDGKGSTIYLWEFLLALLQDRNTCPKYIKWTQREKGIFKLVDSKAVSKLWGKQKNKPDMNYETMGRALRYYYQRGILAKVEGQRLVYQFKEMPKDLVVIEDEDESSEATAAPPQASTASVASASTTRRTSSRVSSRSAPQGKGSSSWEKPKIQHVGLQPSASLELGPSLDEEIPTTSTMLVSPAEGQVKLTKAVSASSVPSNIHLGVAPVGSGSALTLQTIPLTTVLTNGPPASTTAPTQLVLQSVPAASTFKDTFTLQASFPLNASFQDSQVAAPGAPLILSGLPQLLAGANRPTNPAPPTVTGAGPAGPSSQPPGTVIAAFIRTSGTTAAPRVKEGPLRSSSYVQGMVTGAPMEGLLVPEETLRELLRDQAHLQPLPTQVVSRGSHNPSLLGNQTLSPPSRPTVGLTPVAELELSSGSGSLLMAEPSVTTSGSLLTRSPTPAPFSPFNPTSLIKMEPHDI
# Chain of ETV6 (P41212 whole entry): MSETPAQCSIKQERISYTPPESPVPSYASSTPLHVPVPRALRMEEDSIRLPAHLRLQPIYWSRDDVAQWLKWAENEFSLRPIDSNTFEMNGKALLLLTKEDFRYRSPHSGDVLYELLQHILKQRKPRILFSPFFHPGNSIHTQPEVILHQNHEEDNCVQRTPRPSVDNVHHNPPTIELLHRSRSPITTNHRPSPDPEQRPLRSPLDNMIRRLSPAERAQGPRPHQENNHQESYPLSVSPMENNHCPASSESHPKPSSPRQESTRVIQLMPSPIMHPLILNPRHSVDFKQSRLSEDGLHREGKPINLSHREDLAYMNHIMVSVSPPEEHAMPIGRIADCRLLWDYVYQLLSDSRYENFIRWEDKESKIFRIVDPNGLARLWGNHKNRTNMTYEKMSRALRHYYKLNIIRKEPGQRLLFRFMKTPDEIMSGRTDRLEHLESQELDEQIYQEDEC
sequence,measurement,setting,value
AGTGAC,binding signal,FLI1,"1.07 fold enrichment (6-mer frequency, TF over GST control)"
same,binding signal,ELK1,"1 fold enrichment (6-mer frequency, TF over GST control)"
same,binding signal,ERG,"1.1 fold enrichment (6-mer frequency, TF over GST control)"
same,binding signal,EHF,"1.08 fold enrichment (6-mer frequency, TF over GST control)"
same,binding signal,SPI1,"1.33 fold enrichment (6-mer frequency, TF over GST control)"
same,binding signal,SPIB,"1.04 fold enrichment (6-mer frequency, TF over GST control)"
same,binding signal,FEV,"1.11 fold enrichment (6-mer frequency, TF over GST control)"
same,binding signal,ETV5,"1.05 fold enrichment (6-mer frequency, TF over GST control)"
same,binding signal,ELF4,"1.05 fold enrichment (6-mer frequency, TF over GST control)"
same,binding signal,ETV1,"1.03 fold enrichment (6-mer frequency, TF over GST control)"
same,binding signal,ETV3L,"1.1 fold enrichment (6-mer frequency, TF over GST control)"
same,binding signal,ETV7,"1.03 fold enrichment (6-mer frequency, TF over GST control)"
same,binding signal,ETV3,"1.1 fold enrichment (6-mer frequency, TF over GST control)"
same,binding signal,ETV6,"1.11 fold enrichment (6-mer frequency, TF over GST control)"
